This passage reports Percent Effect results from ChEMBL document CHEMBL3988442, “University of Dundee, Small-Polar-MMV Screening Library” (2021).

Holding throughout (set-up): scale not given: direction of the effect not stated beside the values
Assay [1] concerns the target Protein translocase subunit SecA (Escherichia coli (strain K12)) (UniProt P10408). As to the kind of experiment: Assay to Identify E. coli SecA ATPase Inhibitors. The settings on record: 30 µM. Format: functional.
The target of assay [2] is T1, Ubiquitin-activating enzyme e1, putative (Leishmania donovani (strain BPK282A1)) (UniProt E9BSI1).
T1 sequence (whole entry): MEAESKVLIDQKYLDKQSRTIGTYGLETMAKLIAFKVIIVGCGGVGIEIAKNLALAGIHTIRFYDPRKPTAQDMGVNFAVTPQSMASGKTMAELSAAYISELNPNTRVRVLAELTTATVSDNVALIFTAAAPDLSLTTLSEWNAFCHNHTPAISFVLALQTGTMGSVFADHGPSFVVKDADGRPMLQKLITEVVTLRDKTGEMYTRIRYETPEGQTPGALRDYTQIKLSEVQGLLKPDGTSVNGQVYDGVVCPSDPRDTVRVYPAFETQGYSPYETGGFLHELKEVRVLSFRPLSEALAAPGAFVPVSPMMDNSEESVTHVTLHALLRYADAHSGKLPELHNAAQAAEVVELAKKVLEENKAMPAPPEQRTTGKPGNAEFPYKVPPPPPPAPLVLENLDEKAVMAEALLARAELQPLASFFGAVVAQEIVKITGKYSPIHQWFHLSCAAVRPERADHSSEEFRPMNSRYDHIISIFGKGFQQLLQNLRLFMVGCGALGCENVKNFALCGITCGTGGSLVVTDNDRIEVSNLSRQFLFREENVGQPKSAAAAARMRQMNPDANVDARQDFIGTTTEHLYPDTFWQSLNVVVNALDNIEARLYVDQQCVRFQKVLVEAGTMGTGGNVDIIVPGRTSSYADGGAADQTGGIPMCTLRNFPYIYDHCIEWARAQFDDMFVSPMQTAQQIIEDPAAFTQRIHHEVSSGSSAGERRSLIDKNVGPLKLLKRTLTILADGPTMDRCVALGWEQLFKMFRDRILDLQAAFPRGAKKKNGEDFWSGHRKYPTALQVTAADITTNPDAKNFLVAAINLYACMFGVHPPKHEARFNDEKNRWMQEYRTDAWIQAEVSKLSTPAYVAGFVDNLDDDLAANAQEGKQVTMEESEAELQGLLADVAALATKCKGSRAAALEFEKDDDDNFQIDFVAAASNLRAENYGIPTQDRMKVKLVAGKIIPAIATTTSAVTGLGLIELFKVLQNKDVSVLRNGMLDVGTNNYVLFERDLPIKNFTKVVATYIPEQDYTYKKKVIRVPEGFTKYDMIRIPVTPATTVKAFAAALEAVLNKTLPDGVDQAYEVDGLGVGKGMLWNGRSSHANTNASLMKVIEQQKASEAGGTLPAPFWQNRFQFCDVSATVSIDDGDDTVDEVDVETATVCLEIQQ
The assay can be described thus: Leishmania donovani Ubiquitin Activating Enzyme (LdE1). Format: functional. The settings on record: 30 µM.

The target of assay [3] is AMP-activated protein kinase, AMPK (Homo sapiens) (UniProt P54646+O43741+P54619+Q9UGJ0+Q9Y478+Q13131+Q9UGI9). As to the kind of experiment: AMP-dependent Kinase enzyme assay. An in vitro enzyme assay that detects ADP turnover that is directly proportional to AMPK activity. This uses naive AMPK that is activated during the assay with MK-8722. Format: functional. As to conditions: 30 µM.

Assay [4] deals with Sialic acid-binding Ig-like lectin 9 (Homo sapiens) (UniProt Q9Y336). As to the kind of experiment: Hs-Siglec9 ALPHAscreen SOP 20170721. The settings on record: 10 µM. (Bead proximity is the source of the signal in Alpha formats.)
Sequence of Sialic acid-binding Ig-like lectin 9 (Homo sapiens) (Q9Y336 whole entry): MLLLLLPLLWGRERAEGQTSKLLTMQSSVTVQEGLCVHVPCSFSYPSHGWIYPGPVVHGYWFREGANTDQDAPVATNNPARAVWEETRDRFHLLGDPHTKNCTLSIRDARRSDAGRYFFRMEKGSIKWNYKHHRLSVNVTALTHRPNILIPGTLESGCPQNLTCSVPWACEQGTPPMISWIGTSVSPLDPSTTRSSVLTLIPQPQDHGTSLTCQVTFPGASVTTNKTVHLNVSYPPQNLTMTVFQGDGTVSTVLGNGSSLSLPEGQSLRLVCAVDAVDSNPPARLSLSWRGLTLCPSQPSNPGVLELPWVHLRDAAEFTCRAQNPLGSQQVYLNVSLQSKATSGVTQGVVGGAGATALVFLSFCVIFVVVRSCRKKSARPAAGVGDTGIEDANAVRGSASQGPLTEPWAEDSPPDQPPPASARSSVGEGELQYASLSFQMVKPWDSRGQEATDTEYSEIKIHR
Another assay concerns Trypanosoma cruzi. As to the kind of experiment: Trypanosoma cruzi phosphomannomutase and mannose-1-phosphate guanylyltransferase assay. The settings on record: 10 µM. Format: functional.
For assay [5], the target named is T2, Arginase-2, mitochondrial (Homo sapiens) (UniProt P78540).
T2 sequence (whole entry): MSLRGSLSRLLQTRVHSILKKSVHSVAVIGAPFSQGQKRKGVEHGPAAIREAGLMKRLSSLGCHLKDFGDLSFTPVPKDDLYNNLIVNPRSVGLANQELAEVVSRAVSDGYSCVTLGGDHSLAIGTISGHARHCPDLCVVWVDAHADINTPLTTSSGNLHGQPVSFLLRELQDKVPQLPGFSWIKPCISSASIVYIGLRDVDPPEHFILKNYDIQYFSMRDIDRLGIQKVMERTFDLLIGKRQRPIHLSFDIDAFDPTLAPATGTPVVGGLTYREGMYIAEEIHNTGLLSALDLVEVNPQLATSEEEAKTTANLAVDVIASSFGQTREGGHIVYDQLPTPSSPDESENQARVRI
The assay can be described thus: in vitro enzyme assay to detect the production of urea directly proportional to the activity of Arginase II. Also: in the data most compounds retested in dose-response had high values. Format: functional. As to conditions: 33.3 µM.

In assay [6] the target is T3, Proteasome subunit beta (Trypanosoma cruzi) (UniProt O96673).
T3 sequence (whole entry): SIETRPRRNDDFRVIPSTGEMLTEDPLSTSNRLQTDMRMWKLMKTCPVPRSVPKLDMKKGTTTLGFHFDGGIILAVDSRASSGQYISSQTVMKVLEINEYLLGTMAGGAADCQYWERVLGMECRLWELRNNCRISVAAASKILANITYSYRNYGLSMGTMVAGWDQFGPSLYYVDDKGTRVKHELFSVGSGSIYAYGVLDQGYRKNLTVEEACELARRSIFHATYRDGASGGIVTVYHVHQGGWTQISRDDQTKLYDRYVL
As to the kind of experiment: Trypanosoma cruzi proteasome chymotrypsin-like activity (TcProtChymo) assay. Also: in the data most compounds retested in dose-response had high values. The settings on record: 9.37 µM. Format: functional.

The species named for another assay is Homo sapiens. As to the kind of experiment: To identify inhibition of the IFN signalling (Jak-Stat) pathway via expression of an eGFP reporter gene under the control of an IFN-stimulated response element (ISRE) containing MxA promoter. As to conditions: 30 µM. Format: functional. In general terms: In a reporter assay the amount or activity of a reporter protein is the signal.

Assay [7] has as its target T4, Tyrosyl-tRNA synthetase, putative (Trypanosoma cruzi (strain CL Brener)) (UniProt Q4DSP6).
T4 sequence (whole entry): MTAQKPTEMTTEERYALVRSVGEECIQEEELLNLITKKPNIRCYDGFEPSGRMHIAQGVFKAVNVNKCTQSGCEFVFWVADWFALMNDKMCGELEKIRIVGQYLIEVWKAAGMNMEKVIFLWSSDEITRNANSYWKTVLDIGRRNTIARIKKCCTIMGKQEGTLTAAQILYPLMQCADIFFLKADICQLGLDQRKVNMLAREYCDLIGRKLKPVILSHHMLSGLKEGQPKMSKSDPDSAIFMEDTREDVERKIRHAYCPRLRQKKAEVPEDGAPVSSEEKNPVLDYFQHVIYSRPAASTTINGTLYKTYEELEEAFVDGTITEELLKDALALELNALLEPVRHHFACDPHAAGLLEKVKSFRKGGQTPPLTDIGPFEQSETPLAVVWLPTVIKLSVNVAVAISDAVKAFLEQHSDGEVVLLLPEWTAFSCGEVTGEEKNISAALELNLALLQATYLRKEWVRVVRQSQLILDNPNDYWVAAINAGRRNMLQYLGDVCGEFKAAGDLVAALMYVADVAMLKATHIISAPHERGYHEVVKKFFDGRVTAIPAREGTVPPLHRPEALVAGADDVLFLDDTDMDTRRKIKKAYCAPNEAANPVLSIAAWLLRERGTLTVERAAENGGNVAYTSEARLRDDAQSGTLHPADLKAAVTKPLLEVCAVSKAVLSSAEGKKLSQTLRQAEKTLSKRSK
As to the kind of experiment: Trypanosoma cruzi tyrosyl tRNA synthetase (TcYRS) _High Tyrosine SOP. Also: in the data most compounds retested in dose-response had high values. Format: functional. The settings on record: 30 µM.

The target in assay [8] is T4, Tyrosyl-tRNA synthetase, putative (Trypanosoma cruzi (strain CL Brener)). As to the kind of experiment: Trypanosoma cruzi tyrosyl tRNA synthetase (TcYRS) SOP. Format: functional. The settings on record: 30 µM.
In assay [9] the target is Chromo domain-containing protein 1 (Saccharomyces cerevisiae (strain ATCC 204508 / S288c) (Baker's yeast)) (UniProt P32657). The assay can be described thus: ScCHD-1 Enzyme Inhibition Assay. Also: in the data most compounds retested in dose-response had high values. Format: functional. The settings on record: 30 µM.
Sequence of Chromo domain-containing protein 1 (Saccharomyces cerevisiae (strain ATCC 204508 / S288c) (Baker's yeast)) (P32657 whole entry, the tested form may be a part): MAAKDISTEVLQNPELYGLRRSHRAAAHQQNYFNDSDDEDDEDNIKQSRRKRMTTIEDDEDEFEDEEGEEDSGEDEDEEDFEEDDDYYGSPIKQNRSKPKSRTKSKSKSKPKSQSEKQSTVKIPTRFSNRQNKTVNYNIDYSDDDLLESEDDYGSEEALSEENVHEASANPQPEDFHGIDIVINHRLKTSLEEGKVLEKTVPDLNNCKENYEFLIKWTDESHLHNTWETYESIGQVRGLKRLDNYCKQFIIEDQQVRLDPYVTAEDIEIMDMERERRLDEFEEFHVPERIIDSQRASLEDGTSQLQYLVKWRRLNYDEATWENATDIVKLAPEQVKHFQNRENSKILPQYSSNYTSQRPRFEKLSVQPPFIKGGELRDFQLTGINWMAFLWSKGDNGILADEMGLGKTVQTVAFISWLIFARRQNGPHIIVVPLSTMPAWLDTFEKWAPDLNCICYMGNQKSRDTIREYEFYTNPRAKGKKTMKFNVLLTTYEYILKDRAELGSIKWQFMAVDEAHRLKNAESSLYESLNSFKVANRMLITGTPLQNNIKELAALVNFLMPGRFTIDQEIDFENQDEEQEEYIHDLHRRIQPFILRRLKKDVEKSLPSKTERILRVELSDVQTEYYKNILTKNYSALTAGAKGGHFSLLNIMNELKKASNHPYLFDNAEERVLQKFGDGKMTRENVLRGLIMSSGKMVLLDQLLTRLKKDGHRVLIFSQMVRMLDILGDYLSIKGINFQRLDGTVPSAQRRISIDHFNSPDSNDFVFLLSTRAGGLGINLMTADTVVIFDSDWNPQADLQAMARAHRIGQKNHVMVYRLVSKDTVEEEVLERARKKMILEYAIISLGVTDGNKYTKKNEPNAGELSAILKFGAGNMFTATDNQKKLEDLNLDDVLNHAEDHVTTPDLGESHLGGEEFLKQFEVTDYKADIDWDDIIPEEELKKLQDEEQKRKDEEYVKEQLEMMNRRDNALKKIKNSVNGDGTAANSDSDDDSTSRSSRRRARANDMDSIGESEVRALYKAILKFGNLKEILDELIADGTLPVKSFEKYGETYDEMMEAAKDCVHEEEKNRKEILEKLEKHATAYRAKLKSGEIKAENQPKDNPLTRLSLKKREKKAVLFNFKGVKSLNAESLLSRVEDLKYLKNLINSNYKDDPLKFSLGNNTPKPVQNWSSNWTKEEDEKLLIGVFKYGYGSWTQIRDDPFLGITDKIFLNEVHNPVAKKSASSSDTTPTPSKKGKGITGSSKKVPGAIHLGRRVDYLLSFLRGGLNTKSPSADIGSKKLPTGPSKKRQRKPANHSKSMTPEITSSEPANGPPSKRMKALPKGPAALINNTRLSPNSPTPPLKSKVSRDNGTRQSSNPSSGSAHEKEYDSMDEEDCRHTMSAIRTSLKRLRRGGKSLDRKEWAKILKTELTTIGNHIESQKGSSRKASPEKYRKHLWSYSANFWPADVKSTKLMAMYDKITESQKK

For some of these results: Results with a measured potency or affinity are listed apart.

Sequence of Protein translocase subunit SecA (Escherichia coli (strain K12)) (P10408 whole entry): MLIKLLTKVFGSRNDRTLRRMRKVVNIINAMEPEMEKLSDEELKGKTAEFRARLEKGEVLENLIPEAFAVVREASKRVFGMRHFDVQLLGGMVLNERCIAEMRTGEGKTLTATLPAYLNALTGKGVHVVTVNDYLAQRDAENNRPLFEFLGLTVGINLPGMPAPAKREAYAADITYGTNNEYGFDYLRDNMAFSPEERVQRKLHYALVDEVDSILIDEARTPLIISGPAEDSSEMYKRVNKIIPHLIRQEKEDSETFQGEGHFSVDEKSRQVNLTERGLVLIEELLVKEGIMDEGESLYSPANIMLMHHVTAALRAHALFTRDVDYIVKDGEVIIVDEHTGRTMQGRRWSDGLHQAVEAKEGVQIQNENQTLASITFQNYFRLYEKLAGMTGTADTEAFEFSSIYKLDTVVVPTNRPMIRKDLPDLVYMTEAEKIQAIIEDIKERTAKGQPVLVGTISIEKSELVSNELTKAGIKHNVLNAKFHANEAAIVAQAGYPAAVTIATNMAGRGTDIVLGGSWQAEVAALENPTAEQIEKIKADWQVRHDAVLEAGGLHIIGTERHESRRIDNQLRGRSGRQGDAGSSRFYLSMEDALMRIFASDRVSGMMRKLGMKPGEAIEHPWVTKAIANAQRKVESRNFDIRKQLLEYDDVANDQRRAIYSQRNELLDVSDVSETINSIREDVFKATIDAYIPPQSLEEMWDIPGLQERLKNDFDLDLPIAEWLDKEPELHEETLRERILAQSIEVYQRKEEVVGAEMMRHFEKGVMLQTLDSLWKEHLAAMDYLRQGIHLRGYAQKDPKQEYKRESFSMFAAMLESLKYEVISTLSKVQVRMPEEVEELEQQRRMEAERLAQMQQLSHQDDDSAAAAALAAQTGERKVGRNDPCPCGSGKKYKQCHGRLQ

For the compound `CN(CCC#N)C(=O)CCOc1cccc(F)c1`, the Percent Effect in assay [1] is -2.84%; in assay [2] it was 10.5%; in [3] it was 0.343%; in [4] it was -8.13%; in the assay on Trypanosoma cruzi, -0.876%; in [5] it was -4.73%. In addition, the Percent Effect is 10.3% in [6]; 20.8% in the assay filed under Homo sapiens; 3.19% in assay [7]; 10.4% in [8]; -3.22% in assay [9].
Regarding `Cc1cc(C(=O)N2Cc3ccccc3OC3(CCOCC3)C2)nc(N)n1`, the Percent Effect was -5.65% in assay [1]; 17.6% in assay [2]; 1.22% in assay [3]; -2.77% in assay [4]; 0% in the assay with Trypanosoma cruzi; -4.87% in [5]. Moreover, the Percent Effect in [6] was 22.9%; in the assay filed under Homo sapiens, 0.0795%; in assay [7], 2.15%; in assay [8] it was 14.3%; in [9] it was -24%.
On to `Cc1cnc(NC(=O)N2CCCC2)s1`, for which the Percent Effect in [1] is -4.49%; in [2], 2.7%; in assay [3], -1.71%; in assay [4] it was 2.98%; with Trypanosoma cruzi, 8.5%; in assay [5], -0.744%. The Percent Effect in assay [6] stood at 15.4%; in the assay listed under Homo sapiens, 6.72%; in [7], 1.07%; in [8], 3.7%; in [9] it was 1.48%.
Turning to `CCN1CCOC(CNCc2ccccc2OCC(=O)N(C)C)C1` (stereo not drawn), the Percent Effect in [1] was -1.78%; in assay [2] it was 0%; in [3], -9.78%; in assay [4], 0.0919%; with Trypanosoma cruzi, 8.31%; in assay [5], -2.88%. The Percent Effect in assay [6] is -4.32%; in the assay filed under Homo sapiens it was -7.21%; in assay [7] it was 1.48%; in assay [8], 13.6%; in assay [9], -2.56%.
With `Cc1cc(CNC(=O)N2CCN(c3nc(C)c(C)s3)CC2)no1`, the Percent Effect is -9.13% in assay [1]; 18.9% in assay [2]; -4.31% in [3]; 31.4% in assay [4]; 9.18% with Trypanosoma cruzi; 45% in assay [5]. In addition, the Percent Effect in assay [6] is 17.2%; in the assay listed under Homo sapiens it was 14%; in [7], 8.91%; in [8] it was 15.8%; in assay [9], -4.46%.
Turning to `CN(Cc1ccc2c(c1)OCO2)Cc1nc2c(cnn2C)c(=O)[nH]1`, the Percent Effect is -3.58% in assay [1]; 5.26% in assay [2]; 0.733% in assay [3]; -4.42% in [4]; 0.467% in the assay with Trypanosoma cruzi; -4.32% in assay [5]. Moreover, the Percent Effect is -0.592% in assay [6]; 4.07% in the assay listed under Homo sapiens; 8.37% in assay [7]; 6.17% in assay [8]; -3.9% in assay [9].
Take `Cn1cnc(S(=O)(=O)N2CCCC2)c1Cl`: the Percent Effect in assay [1] was -1.75%; in [2], 4.17%; in assay [3], -5.49%; in assay [4] it was -0.277%; in the assay on Trypanosoma cruzi, 1.46%; in [5], 13.2%. Besides, the Percent Effect is 15.4% in assay [6]; -29.7% in the assay listed under Homo sapiens; 3.16% in assay [7]; 10.3% in assay [8]; -2.89% in assay [9].
On to `COCCn1nc(C(=O)N2CCCC2c2cccc(F)c2)ccc1=O` (stereo not drawn), for which the Percent Effect in assay [1] was -0.858%; in assay [2], 5.41%; in [3] it was -0.552%; in assay [4], 11.3%; in the assay on Trypanosoma cruzi, 2.9%; in assay [5], 10%. Further, the Percent Effect in assay [6] was 8.1%; in the assay listed under Homo sapiens, -4.91%; in assay [7], -0.529%; in assay [8], -2.44%; in [9] it was -0.976%.
